# Screening data from PubChem BioAssay.
# HepG2 tox-1 – HepG2 cytotoxicity, counter-screen for TGF-b inhibitors; HepG2 CAGA-GFP viability, ATP luminescence, 18 h; Potency, µM (titrated, usually from 46.1 µM), inactives show at the highest dose activity change, negative = cytotoxicity, most hits filed as cytotoxic; 0.76% of 410,000 active
#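 CellTiter-Glo luminescence gave cytotoxicity after 18 hours at 37 degrees C. The cells were HepG2 CAGA-GFP in 1% FBS DMEM, stimulated with 500 pg/mL TGF-beta after compound addition. %Activity was normalised to no-cell wells (complete cell-killing) and DMSO (no toxicity), and curves were fitted and classified.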
# TGFb inhibitor – inhibitors of TGF-b signaling | Potency, µM (titrated, usually from 46.1 µM), without a hit: at the highest dose activity, negative = inhibition, hits mostly inhibitors | HepG2 CAGA-GFP TGF-b/SMAD3 reporter, GFP fluorescence, 18 h; TGF-beta stimulated, 500 pg/mL final | 1.2% of 410,000 active; also: % is scaled to controls: 0 for no effect and ±100 for the full control effect; nearly all actives have a fitted effect of over 65% in size
#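 Read-out: total well GFP (ex488/em500-530) summed from mean per-cell fluorescence. Cells: HEPG2 CAGA-GFP, 1% FBS DMEM, 18 h at 37 degrees C with 500 pg/mL final TGF-beta. Unstimulated wells served as the full-inhibition control; stimulated DMSO wells = 0%.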
# ATXN2 expr inh – ATXN2 expression inhibition | 0.72% of 360,000 active | Potency, µM (top dose mostly 57 µM), for inactives: top-dose activity change, negative = inhibition, actives largely listed as inhibitors | HEK-293 ATXN2-luciferase reporter, luminescence, 24 h; also: % is scaled to controls: 0 for no effect and ±100 for the full control effect; nearly all actives have a fitted effect of over 55% in size
#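 qHTS (up to 57 uM final) was run with 24 h compound exposure of reporter cells at 37 °C. Each well was multiplexed: SteadyGlo luminescence measured ATXN2-luciferase expression after a fluorogenic Gly-Phe-AFC viability readout (25 uM final).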
# ATXN viability – reduces viability in counter-screen for ATXN expression inhibitors | S2 cells (HEK-293 line with an ATXN2-luciferase reporter) viability, CellTiter-Fluor protease fluorescence, 24 h | Potency, µM (doses to about 56.7 µM), hits mostly cytotoxic | 0.49% of 400,000 active | AID 651635; also: nearly all actives have a fitted effect of over 40% in size
# TGFb confirm – TGF-b pathway inhibition, cherry-pick retest | shares compounds with TGFb inhibitor | HepG2 CAGA-GFP TGF-b reporter, GFP fluorescence, 18 h; cells stimulated with TGF-beta, 500 pg/mL | Potency, µM (highest dose often 46.1 µM), inactives show top-dose activity, negative = inhibition, actives largely listed as inhibitors | 63% of 1,600 active; also: % is scaled to controls: 0 for no effect and ±100 for the full control effect; nearly all actives have a fitted effect of over 65% in size
# HepG2 tox-2 – HepG2 cytotoxicity, TGF-b inhibitor counterscreen | HepG2 CAGA-GFP viability, ATP luminescence, 18 h; cells stimulated with TGF-beta, 500 pg/mL | Potency, µM (highest dose often 46.1 µM), inactives show top-dose activity, negative = cytotoxicity, usual class: inhibitors | 27% of 1,600 active | shares compounds with TGFb inhibitor | AID 720535; also: % is scaled to controls: 0 for no effect and ±100 for the full control effect; nearly all actives have a fitted effect of over 70% in size
# CCL64 TGFb inh – orthogonal confirmation of TGF-b inhibitors in CCL64 cells | CCL64 CAGA-GFP reporter, TGF-b stimulated, GFP fluorescence, 18 h | 41% of 1,600 active | shares compounds with TGFb inhibitor | Potency, µM (top dose mostly 46.1 µM), inactives show top-dose activity, negative = inhibition, most hits filed as inhibitors; also: nearly all actives have a fitted effect of over 65% in size
# TGFb COP inh – validation of TGF-b inhibitors in HepG2 COP promoter reporter; shares compounds with TGFb inhibitor; HepG2 COP-GFP TGF-b reporter, GFP fluorescence, 18 h; cells stimulated by added recombinant TGF-beta; Potency, µM (highest dose often 46.1 µM), for inactives: at the top dose activity, negative = inhibition, most hits filed as inhibitors; 3% of 1,600 active; AID 720537; also: nearly all actives have a fitted effect of over 70% in size
# Starred values were filed as active, the others as inactive; i = inactive; ? = inconclusive; . = not tested or not shown; [ ] = another dose, or the depositor's remark. Most compounds without a hit are left out; they make up all but 2.3% or so of the library. Calls follow the shape of the dose curve; as a rule, active = well fitted curve in the direction sought with a large enough effect; inconclusive = small, poorly fitted or top-dose-only effect, or another doubt; inactive = no such curve, though single readings can be large; an effect the other way counts as inactive or inconclusive. Potency is read from the fitted curve at half-maximal effect.
SMILES,HepG2 tox-1,TGFb inhibitor,ATXN2 expr inh,ATXN viability,TGFb confirm,HepG2 tox-2,CCL64 TGFb inh,TGFb COP inh
CC1=CC(C)(C)Nc2ccc(OC(=O)CN3C(=O)c4cccc5cccc(c45)C3=O)cc21,-19%,-4%,?,i,.,.,.,.
CSCCC(NS(=O)(=O)c1cccc(C(F)(F)F)c1)C(=O)Nc1ccccc1N1CCCC1 (stereo not drawn),-27%,14µM*,1%,?,16µM*,-7%,16µM*,-1%
Cc1ccc(NC(CNS(=O)(=O)c2ccc(Cl)cc2)c2ccccc2)cc1 (stereo not drawn),-83%,?,?,i,.,.,.,.
O=c1c(Br)c(Br)cnn1-c1ccccc1,13µM*,10µM*,5.3µM*,.,4.6µM*,8.2µM*,4.6µM*,?
CCN1CCc2c(sc(NC(=O)c3ccc(S(=O)(=O)N(C)CC4CCCO4)cc3)c2C(N)=O)C1 (stereo not drawn),0%,3%,-16%,i,.,.,.,.
O=C(/C=C/c1ccccc1)CCN1CCOCC1,10µM*,7.1µM*,?,?,2.6µM*,7.3µM*,10µM*,?
CCc1nc(N)nc(N)c1-c1ccc(N(C)Cc2ccccc2)c([N+](=O)[O-])c1,-38%,0.71µM*,19µM*,?,?,0.29µM*,29µM*,82%
C/C(=N/NC(=O)c1ccc(C(C)(C)C)cc1)c1ccccn1,4%,?,?,i,2.6µM*,?,9.2µM*,2%
COc1cc(/C=C2/C=Cc3ccccc32)ccc1N(C)C,-48%,-1%,.,.,.,.,.,.
CC1CC(C)C(=O)C(C(CC2CC(=O)NC(=O)C2)OC(=O)CC(=O)c2ccccc2)C1 (stereo not drawn),-9%,2.2µM*,3.5µM*,?,0.41µM*,?,2.6µM*,24%
O=S(=O)(Nc1cccc2ncccc12)c1cccs1,-41%,6.3µM*,3.2µM*,?,15µM*,?,6.5µM*,40%
CN(Cc1ccccc1)C(=O)c1[nH]cnc1C(=O)Nc1cccc(Cl)c1,-19%,?,5%,i,?,?,-8%,-1%
CC1(C)Cc2c(cnn2-c2ccccc2)-c2c1c1ccccc1n2CC(O)CBr (stereo not drawn),-61%,?,-11%,?,?,-26%,?,20%
O=C(NC(Nc1nc2ccc([N+](=O)[O-])cc2s1)(C(F)(F)F)C(F)(F)F)c1cccnc1,-31%,3.2µM*,?,?,4.1µM*,1.6µM*,5.8µM*,87%
O=C(Nc1ccc(N2CCN(C(=O)c3ccc(Cl)cc3)CC2)cc1)c1ccc([N+](=O)[O-])o1,13µM*,7.1µM*,-8%[11.3 µM],?,6.5µM*,16µM*,?,?
COc1ccc(N(C(=O)CCl)C(C(=O)NCCc2ccccc2)c2cccs2)cc1Cl (stereo not drawn),-102%,7.9µM*,1.8µM*,1.4µM*,4.6µM*,5.2µM*,2.1µM*,21µM*
COc1ccccc1C1CN(CCNC(=O)[C@@H]2CSC(=O)N2)Cc2ccccc2O1 (stereo partly drawn),.,.,.,i,.,.,.,.
COCc1ccc(CN2Cc3cc(Cl)ccc3OC(C)C2)o1 (stereo not drawn),.,.,.,i,.,.,.,.
CCOC(=O)N1CCC(NC(=O)c2ccc3c(c2)N=C(CC)c2cc(C)ccc2S3)CC1,-6%,16µM*,?,i,12µM*,-19%,?,26%
N#C/C(=N\Nc1ccc(Cl)cc1)C(=O)c1ccsc1,-27%,?,?,?,8.2µM*,7.3µM*,21µM*,15%
O=C(O)c1cc(-c2ccc(-c3c(-c4ccc5c(c4)OCO5)noc3-c3ccsc3)cc2)nc2ccccc12,-23%,?,36%,i,16µM*,?,18µM*,71%
CC(=O)c1cccc([N+](=O)[O-])c1,-8%,3%,3%,i,.,.,.,.
CC(=O)ON(C(C)=O)c1ccc(/C=C2\C=Cc3ccccc32)cc1,-30%,-20%,.,.,.,.,.,.
COc1ccc(C2Nc3ccccc3C(=O)N2Cc2ccccc2)cc1COc1ccccc1F (stereo not drawn),1%,19%,.,.,.,.,.,.
O=C(Nc1ccccn1)C(=O)Nc1ccccn1,-4%,3%,.,i,.,.,.,.
SMILES,HepG2 tox-1,TGFb inhibitor,ATXN2 expr inh,ATXN viability,TGFb confirm,HepG2 tox-2,CCL64 TGFb inh,TGFb COP inh
COc1ccc(-c2csc(NC(C)c3nc4cc(C(F)(F)F)ccc4n3CCOCCO)n2)cc1 (stereo not drawn),-23%,13µM*,?,?,23µM*,?,?,5%
COc1cc(C(=O)OCCCN2CCOCC2)ccc1O,3%,7%,-13%[11.3 µM],i,.,.,.,.
O=C(Nc1nnc(-c2ccccc2)s1)C1CCCN(C(=O)c2ccoc2)C1 (stereo not drawn),1%,5%,.,.,.,.,.,.
Cc1onc(-c2ccccc2)c1C(=O)Nc1ncc([N+](=O)[O-])s1,-35%,8.9µM*,?,?,15µM*,?,23µM*,50%
COc1ccc(CN2CCC3(CC2)c2ccccc2[C@@H](NC(=O)c2ccsc2)[C@@H]3OC)cc1O,.,.,.,i,.,.,.,.
Cc1cccc(CSC(=N)N)c1,6%,-6%,5%,i,.,.,.,.
CCC[n+]1c(/C=C/c2c(OC)cc(OC)cc2OC)ccc2ccccc21,-37%,49%,.,.,.,.,.,.
CCN(CC)CCCOc1cc2nc(N3CCCN(C)CC3)nc(NC3CCN(C)CC3)c2cc1OC,-26%,?,.,.,.,.,.,.
FC(F)Oc1ccc(NC(=S)NC23CC4CC(CC(C4)C2)C3)cc1,-24%,13µM*,-4%,i,?,?,?,38%
COc1ccc(/C=N\NC(=O)c2ccccc2[N+](=O)[O-])cc1COc1c(F)c(F)c(F)c(F)c1F,-4%,8.9µM*,0%,i,2.6µM*,?,?,33%
CCOC(=O)N1CCc2c(sc(NCc3cccs3)c2C(=O)Nc2cc(OC)ccc2OC)C1,0%,?,.,.,.,.,.,.
COc1cc(Nc2ncc3c(n2)-c2ccc(Cl)cc2C(c2c(F)cccc2OC)=NC3)ccc1C(=O)O,.,.,1%,.,.,.,.,.
COC(=O)[C@@H]1CCCN1Cc1ccc2c(c1)CN(Cc1cccn1-c1ncccn1)CCO2,.,.,.,i,.,.,.,.
